Reference: PubChem BioAssay

Experiments:
[1] = test system: Botulinum neurotoxin type F light chain protease (Clostridium botulinum); assay: Botulinum neurotoxin type F light chain protease inhibition, multiplex microsphere flow cytometry, validation set (AID 588459); details: multiplex microsphere protease substrate cleavage assay, at 10 µM, hits give high values
[2] = biological target: Botulinum neurotoxin type A (Clostridium botulinum) (UniProt P0DPI0); assay: BoNT/A light chain protease inhibitors, biochemical, multiplex microsphere flow cytometry, validation set (AID 588460); details: at 10 µM, hits give high values
[3] = biological target: Lethal factor (Bacillus anthracis) (UniProt P15917); assay: Lethal factor protease inhibitors, Bacillus anthracis, multiplex microsphere cleavage assay, validation set (AID 588461); details: flow cytometry, at 10 µM, hits give high values

Measured: inhibition

Sequence of Lethal factor (Bacillus anthracis) (P15917 whole entry, looked up): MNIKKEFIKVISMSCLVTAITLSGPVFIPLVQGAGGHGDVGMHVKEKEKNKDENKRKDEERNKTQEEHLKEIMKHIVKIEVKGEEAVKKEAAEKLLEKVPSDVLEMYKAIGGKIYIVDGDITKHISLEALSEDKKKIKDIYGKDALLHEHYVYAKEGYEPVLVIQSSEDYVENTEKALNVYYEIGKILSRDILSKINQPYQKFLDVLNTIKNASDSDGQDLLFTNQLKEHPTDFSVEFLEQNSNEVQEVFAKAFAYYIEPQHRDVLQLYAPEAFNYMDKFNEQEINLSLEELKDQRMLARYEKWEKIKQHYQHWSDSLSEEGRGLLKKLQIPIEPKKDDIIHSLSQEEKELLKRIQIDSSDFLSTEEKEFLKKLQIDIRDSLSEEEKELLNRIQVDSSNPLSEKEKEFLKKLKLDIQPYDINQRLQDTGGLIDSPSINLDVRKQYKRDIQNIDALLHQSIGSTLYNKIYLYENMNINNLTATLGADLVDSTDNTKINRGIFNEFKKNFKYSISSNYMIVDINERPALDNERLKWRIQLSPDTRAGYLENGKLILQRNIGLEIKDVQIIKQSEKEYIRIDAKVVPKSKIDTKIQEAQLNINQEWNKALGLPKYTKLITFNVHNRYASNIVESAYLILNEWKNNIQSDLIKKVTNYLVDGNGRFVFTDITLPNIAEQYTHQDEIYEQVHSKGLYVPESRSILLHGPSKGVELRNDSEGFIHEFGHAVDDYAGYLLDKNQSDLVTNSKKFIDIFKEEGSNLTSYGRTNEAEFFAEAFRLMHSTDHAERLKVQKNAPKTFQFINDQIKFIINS
Sequence of Botulinum neurotoxin type A (Clostridium botulinum) (P0DPI0 whole entry, looked up): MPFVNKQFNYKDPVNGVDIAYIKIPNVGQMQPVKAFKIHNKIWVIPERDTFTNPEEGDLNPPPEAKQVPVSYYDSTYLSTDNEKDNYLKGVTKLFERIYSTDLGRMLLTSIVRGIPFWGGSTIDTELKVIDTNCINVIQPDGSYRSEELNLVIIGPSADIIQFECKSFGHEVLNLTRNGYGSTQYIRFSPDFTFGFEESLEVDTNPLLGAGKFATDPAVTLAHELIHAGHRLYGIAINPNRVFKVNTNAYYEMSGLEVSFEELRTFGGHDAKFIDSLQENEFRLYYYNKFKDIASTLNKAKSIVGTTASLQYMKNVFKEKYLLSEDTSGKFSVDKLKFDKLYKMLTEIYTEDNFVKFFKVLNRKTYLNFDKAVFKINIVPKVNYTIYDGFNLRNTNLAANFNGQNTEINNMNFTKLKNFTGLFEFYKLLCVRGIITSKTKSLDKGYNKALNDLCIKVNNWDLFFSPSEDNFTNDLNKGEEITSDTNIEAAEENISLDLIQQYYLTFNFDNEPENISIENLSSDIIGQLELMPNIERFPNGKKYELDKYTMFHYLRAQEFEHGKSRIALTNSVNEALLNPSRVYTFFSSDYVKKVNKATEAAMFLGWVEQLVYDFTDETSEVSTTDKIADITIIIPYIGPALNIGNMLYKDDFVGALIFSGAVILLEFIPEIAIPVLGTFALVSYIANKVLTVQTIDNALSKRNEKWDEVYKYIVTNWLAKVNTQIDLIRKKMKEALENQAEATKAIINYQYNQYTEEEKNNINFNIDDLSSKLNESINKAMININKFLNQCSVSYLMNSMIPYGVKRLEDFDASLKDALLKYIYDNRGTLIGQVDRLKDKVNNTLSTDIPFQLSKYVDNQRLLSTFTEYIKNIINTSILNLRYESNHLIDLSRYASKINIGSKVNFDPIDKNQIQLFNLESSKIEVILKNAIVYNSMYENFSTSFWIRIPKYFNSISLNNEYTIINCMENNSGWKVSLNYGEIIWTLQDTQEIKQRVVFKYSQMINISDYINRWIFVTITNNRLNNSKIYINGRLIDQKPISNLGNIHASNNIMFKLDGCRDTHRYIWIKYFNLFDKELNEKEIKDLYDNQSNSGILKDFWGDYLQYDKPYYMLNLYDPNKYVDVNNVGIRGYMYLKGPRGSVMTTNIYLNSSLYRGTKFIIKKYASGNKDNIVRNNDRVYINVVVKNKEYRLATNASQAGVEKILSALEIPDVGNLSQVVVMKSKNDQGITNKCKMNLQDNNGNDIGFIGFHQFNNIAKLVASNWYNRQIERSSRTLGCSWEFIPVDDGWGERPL

O=c1nc2sc3ccccc3n2c(=O)n1-c1ccc(Cl)cc1
inactive: [1] 0.3% | [2] -1.6% | [3] -7.9%

S=C(c1ccc2c(c1)OCO2)N1CCCCC1
inactive: [1] 1.1% | [2] -1.6% | [3] -0.2%

NS(=O)(=O)c1cc2c(cc1C(F)(F)F)NC(Cc1ccccc1)NS2(=O)=O (configuration not stated)
inactive: [1] 2.4% | [2] 1.4% | [3] 3.5%

CC1=C(C)C(=O)C(CCCCC#CCCCC#CCO)=C(C)C1=O
inactive: [1] -2.1% | [2] 0.4% | [3] -2.3%

Oc1ccc(/C=C/c2cc(O)cc(O)c2)cc1
inactive: [1] -6.7% | [2] -2.2% | [3] 3.7%

CCCCOC(=O)c1ccc(N)cc1
inactive: [1] 3.6% | [2] -1.1% | [3] 2.2%

O=C(NC(Nc1ccccn1)C(Cl)(Cl)Cl)c1ccccc1 (configuration not stated)
inactive: [1] -7.2% | [2] -1.5% | [3] 0.6%

COc1ccc2[nH]c(CN3CCN(CC(C)C)C(CCO)C3)c(C)c2c1 (configuration not stated)
inactive: [1] 2.4% | [2] 1.6% | [3] 3.1%

O=C(Nc1ccc(Cl)cn1)Nc1ccccc1Cl
inactive: [1] 2.9% | [2] 0.2% | [3] -4.9%

COc1ccc(CCNC(=O)C(=O)Nc2ccc3c(c2)OCO3)cc1OC
inactive: [1] 1.8% | [2] -0.8% | [3] -0.3%

Cn1cc(CN2CCC(C(=O)N3CCCCC3)CC2)c(-c2ccccc2F)n1
inactive: [1] 4% | [2] 0.2% | [3] 4.5%

CCOC(=O)C1=C(C)NC(C)=C(C(=O)OC)C1c1cccc([N+](=O)[O-])c1 (configuration not stated)
inactive: [1] -1.6% | [2] 0.4% | [3] -10%

COc1ccc(/C=C\c2nc(=O)c3ccccc3o2)cc1
inactive: [1] -0.6% | [2] -0.8% | [3] -3.7%

O=C(Oc1ccccc1)Oc1ccc2c(c1)oc(=O)c1ccccc12
inactive: [1] -1.6% | [2] -0.4% | [3] 0.9%

CCc1cc(C(N)=S)ccn1
inactive: [1] 1.9% | [2] 0.9% | [3] -2.7%

C#C[C@]1(O)CC[C@H]2[C@@H]3CCc4cc(OC5CCCC5)ccc4[C@H]3CC[C@@]21C
inactive: [1] -0.9% | [2] 0.8% | [3] 0.5%

O=C(NCCNc1ccc(Cl)cc1[N+](=O)[O-])c1cccnc1
inactive: [1] 0.4% | [2] -1.2% | [3] 2%

COc1cccc(OC)c1C(=O)NCCSC1CCCCC1
inactive: [1] 1.4% | [2] 0% | [3] 5.6%

C[C@]12CC[C@@H]3c4cc(O)c(O)cc4CC[C@H]3[C@@H]1CC[C@@H]2O
inactive: [1] -1% | [2] 1% | [3] -0.8%

Cc1csc(CCc2nc(C)cs2)n1
inactive: [1] 1.4% | [2] 0.2% | [3] -2.1%

COc1ccc(CCCC(=O)O)c(C)c1
inactive: [1] -0.2% | [2] 0.1% | [3] 6.1%

COc1ccc(Br)cc1C(=O)Nc1ccc(C(=O)O)cc1
inactive: [1] 1% | [2] 1% | [3] -2.2%

COc1cc(CNc2ccc(C)c(C)c2)cc(OC)c1OC
inactive: [1] 1.8% | [2] 0.5% | [3] -8.9%

Cc1ccc2c(c1)C(O)(c1c(C)[nH]c3ccccc13)C(=O)N2 (configuration not stated)
inactive: [1] -4.4% | [2] -1.6% | [3] -10%

O=C(NC(=S)Nc1ccc2c(c1)OCCO2)c1ccccc1F
inactive: [1] 2.3% | [2] 0.4% | [3] -3%

COc1ccc(CCNC(=S)NC(=O)/C=C/c2ccc(C)cc2)cc1OC
inactive: [1] 0.1% | [2] -1.3% | [3] -7.3%

O=C(CCCCCCCC(=O)c1ccccc1)c1ccccc1
inactive: [1] -2% | [2] -2.3% | [3] -9.8%

CC(=O)[C@H]1CC[C@H]2[C@@H]3CCC4=CC(=O)CC[C@]4(C)[C@H]3CC[C@]12C
inactive: [1] 2.7% | [2] 1.5% | [3] 3.1%

O=C(O)[C@H](Cc1ccccc1)NC(=O)N1CCC(Cc2ccccc2)CC1
inactive: [1] 5.5% | [2] 0.9% | [3] -2.3%

CCOCCn1c(C(C)O)nc2ccccc21 (configuration not stated)
inactive: [1] 4% | [2] 0.3% | [3] 3.1%

CC(=O)N(C(C)=O)c1nc2nc(C)cc(C)n2n1
inactive: [1] 5.2% | [2] 0.6% | [3] 1.4%

O=C(Nc1ccc(C(=O)NC2CCCCC2)cc1)c1cccnc1
inactive: [1] 0.1% | [2] -1.5% | [3] -12.6%

CC(=O)O[C@H]1C(=O)[C@@]2(C)[C@H]([C@H](OC(=O)c3ccccc3)[C@]3(O)C[C@H](OC(=O)[C@H](O)C(NC(=O)c4ccccc4)c4ccccc4)C(C)=C1C3(C)C)[C@]1(OC(C)=O)CO[C@@H]1C[C@@H]2O (some centres not stated)
inactive: [1] 1.1% | [2] -0.8% | [3] 4.6%

N/C(=N\OC(=O)CCCOc1ccc(Cl)cc1Cl)c1ccccn1
inactive: [1] 4% | [2] -0.3% | [3] -0.4%

COc1ccc(/C=N\NC(=O)CCc2c(C)n[nH]c2C)c(OC)c1OC
inactive: [1] -0.8% | [2] 0.3% | [3] 8.6%

Clc1ccc(OCCCN2CCCCC2)c(Br)c1
inactive: [1] 1.8% | [2] 0.2% | [3] -3.7%

Nc1nc2ccc(OC(F)(F)F)cc2s1
inactive: [1] 0.4% | [2] -0.1% | [3] 1.8%

N=c1ccn(CC(=O)NC(N)=O)c2ccccc12
inactive: [1] 3.3% | [2] 1.6% | [3] 3.1%

Cc1ccc(C(=O)Nc2ccc(O)cc2C(=O)O)cc1C
inactive: [1] 10.3% | [2] 2.6% | [3] 0.9%

O=Cc1ccc(OC(=O)c2cccnc2)cc1
inactive: [1] 0.2% | [2] -0.7% | [3] -3.8%

O=C(O)CC(O)C(=O)O (configuration not stated)
inactive: [1] -3.1% | [2] -0.9% | [3] 3.8%

C[N+]12CCCCC1C(COC(=O)c1ccc3c(c1)OCO3)CCC2 (configuration not stated)
inactive: [1] 2.1% | [2] 0.2% | [3] -0.7%

CCOC(=O)C1=C(C)N[C@@]2(O)c3ccccc3C(=O)[C@@]12O
inactive: [1] 2.4% | [2] 0.5% | [3] -1.2%

O=C(O)c1cccnc1
inactive: [1] 1.8% | [2] 2% | [3] 2.5%

COc1ccc2oc(=O)c(C(=O)N3CCN(c4ccccc4)CC3)cc2c1
inactive: [1] -1% | [2] 0.2% | [3] 1.6%

CCCN1CCC(NC(=O)Nc2ccc(Br)cc2)CC1
inactive: [1] 0.5% | [2] -1.7% | [3] -2%

CCn1ccnc1CN(C)Cc1cn(-c2cccc(C)c2)nc1-c1cccc(F)c1
inactive: [1] 0.6% | [2] -0.3% | [3] -3.5%

COc1ccc(/C=C\c2cc(OC)c(OC)cc2CC[N+](C)(C)C)cc1OC
inactive: [1] 2% | [2] -1.4% | [3] 3.5%

O=C1CN(O)C=C2N=c3ccccc3=C2N1c1ccc([N+](=O)[O-])cc1
inactive: [1] -2.6% | [2] -2.1% | [3] -4.4%

Cc1ccsc1/C=N\NC(=O)c1ccc2c(c1)OCO2
inactive: [1] 2.9% | [2] 0.4% | [3] -1.3%

O=C(O)Cc1ccc(O)c(F)c1
inactive: [1] 2.3% | [2] -0.5% | [3] -3.6%

O=c1oc2c(CN3CCCCC3)c(O)ccc2c2c1CCCCC2
inactive: [1] 4.3% | [2] 0.5% | [3] 1.1%

CSc1ccc(/C=N/N2CCN(Cc3ccc(C)cc3C)CC2)cc1
inactive: [1] -0.3% | [2] -0.6% | [3] -0.3%

c1cc2c(cc1C1CCCCC1)c1c3n2CCN=C3CCC1
inactive: [1] 0.7% | [2] -0.3% | [3] -11.8%

Nc1cnn(C2OC(CO)C(O)C2O)c(=O)n1 (configuration not stated)
inactive: [1] 0.5% | [2] 0% | [3] -3.7%

CC(=O)Nc1nnc(S(N)(=O)=O)s1
inactive: [1] 5.4% | [2] -0.3% | [3] -2.6%

OC[C@@H](O)[C@@H](O[C@H]1O[C@H](CO)[C@@H](O)[C@H](O)[C@H]1O)[C@H](O)[C@@H](O)CO
inactive: [1] 3.7% | [2] 0.6% | [3] 3.8%

CC(=O)O[C@]1(C(C)=O)CC[C@H]2[C@@H]3C[C@H](C)C4=CC(=O)CC[C@]4(C)[C@H]3CC[C@@]21C
inactive: [1] 0.4% | [2] -1.6% | [3] -5.5%

COc1ccc(C2C3CCCCC3(O)CCN2C(=O)c2cccs2)cc1 (configuration not stated)
inactive: [1] 2.8% | [2] 2.1% | [3] 5.5%

O=C(O)[C@@H](O)c1ccccc1
inactive: [1] -0.3% | [2] 0% | [3] -3.5%

CN(C)CCN(Cc1ccc(Cl)cc1)c1ccccn1
inactive: [1] -0.9% | [2] 0.1% | [3] -1.2%

COc1ccccc1-c1ccc(/C=C2/C=C(CC(C)C)OC2=O)o1
inactive: [1] 4.8% | [2] 1.7% | [3] 7.1%

CC(=O)Nc1nc(CCC(C)C)cc2c1c(=O)oc1ccccc12
inactive: [1] 1.3% | [2] -0.1% | [3] -9.4%

CC(=O)OCC(=O)[C@@]1(O)CC[C@H]2[C@@H]3CCC4=CC(=O)C=C[C@]4(C)[C@H]3[C@@H](O)C[C@@]21C
inactive: [1] -5.9% | [2] -1.8% | [3] -2.4%
